Source: PubChem (several laboratories)
CHT block = inhibitors of human choline transporter CHT; High affinity choline transporter 1 (Homo sapiens), Q9GZV3; CHT-expressing cells, membrane potential dye, choline response; hits give low values; B-score at 10 µM; hit rate 0.86% among 310,000; AID 488975, 2010;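 active = B-score over 3 SD under the library average, and starting fluorescence ratio not unusually high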;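 note: choline stimulus applied at its EC90 after an EC20 pre-addition; B-score computed on integrated fluorescence ratio after choline addition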
ANO1 activ = TMEM16A chloride channel activators or potentiators, primary screen, cell-based, HTS. B-score at 10 µM. HEK293 TMEM16A/YFP-H148Q/I152L, iodide quench fluorescence; hits give low values. Anoctamin-1 (Mus musculus), Q8BHY3. hit rate 0.3% among 340,000;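 active = fluorescence-ratio B-score plate-corrected deviation score at least 3 library SD below zero, with starting fluorescence score within 5 deviations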;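 note: channel opened by trigger with iodide after compound preincubation; score built on the fluorescence ratio of max minus min over baseline; more negative score means more quench and so TMEM16A activation or potentiation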
PKA-R1A activ = activators of PKA-R1A holoenzyme, primary screen, biochemical, fluorescence polarization, Cy5-IP20, bovine R1A, mouse PKAc; cAMP-dependent protein kinase type I-alpha regulatory subunit (Bos taurus) + …; PKA-R1A dissociation; scaled: DMSO 0%, 113 µM cGMP 100%; activation, % at 11.4 µM; hit rate 0.083% among 340,000; AID 504707, 2011;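 active = percent activation above the mean of all tested compounds plus 3 SD, cut at about 19% in these data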;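 note: higher means more PKAc released from R1A so a rise in polarization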
PKA-R2B activ = activators of PKA-R2B holoenzyme, primary screen, biochemical, fluorescence polarization, Cy5-IP20, human. activation, % at 11.4 µM. PKA-R2B holoenzyme dissociation; R2B truncated from residue 108, S112A mutant; 0% DMSO only, 100% 113 µM cGMP. hit rate 0.079% among 340,000;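 active = activation above a cutoff set at the mean over all compounds plus 3 SD, cut at about 18% in these data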;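 note: higher means more holoenzyme dissociation and a rise in polarization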
Target sequence (P31323 whole entry, looked up, other chains not shown, the tested form may be a part): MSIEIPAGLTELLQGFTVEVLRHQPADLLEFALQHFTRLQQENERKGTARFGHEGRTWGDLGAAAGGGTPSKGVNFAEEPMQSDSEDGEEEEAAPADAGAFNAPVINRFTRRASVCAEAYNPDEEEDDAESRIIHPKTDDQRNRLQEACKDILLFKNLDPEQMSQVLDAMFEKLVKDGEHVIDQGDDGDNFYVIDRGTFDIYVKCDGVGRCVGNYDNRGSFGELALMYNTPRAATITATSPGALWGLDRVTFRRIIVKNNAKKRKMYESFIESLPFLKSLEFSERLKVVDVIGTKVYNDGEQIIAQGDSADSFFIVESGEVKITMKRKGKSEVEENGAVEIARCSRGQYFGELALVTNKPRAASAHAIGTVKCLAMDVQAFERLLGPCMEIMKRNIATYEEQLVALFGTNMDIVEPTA
CHT allo act = CHT positive allosteric modulators, primary screen, cell-based, membrane potential dye, choline EC20; AID 488977, 2010; CHT-expressing cells; hits give high values; LV-AA mutant CHT in HEK293 cells; High affinity choline transporter 1 (Homo sapiens), Q9GZV3; hit rate 0.49% among 310,000; B-score at 10 µM;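 active = initial fluorescence not abnormally high and integrated response B-score, plate-corrected, over 3 SD above library mean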
TMEM16A inh = TMEM16A chloride channel inhibitors, primary screen, cell-based, HTS | hit rate 1.2% among 310,000 | AID 588511, 2011 | normalized B-score (activity score, 25-100; higher = stronger inhibition) at 10 µM | Anoctamin-1 (Mus musculus), Q8BHY3 | HEK293 TMEM16A/YFP iodide influx fluorescence, ionomycin;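 active = ratio plate-corrected score three or more library SD toward inhibition, starting fluorescence score within five deviations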;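 note: score derived from kinetic fluorescence span divided by baseline fluorescence per well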
CHT inh conf = CHT inhibitors, confirmation, cell-based, membrane potential dye, duplicate. shares compounds with CHT block. CHT-expressing cells, choline membrane potential dye; LV-to-AA substituted CHT, HEK293 cells. hit rate 70% among 2,400. CHT activity remaining % of control (hits give low values), % at 10 µM;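 active = choline transporter activity left, mean of duplicates at 10 µM, below buffer-only control mean minus 3 SD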;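 note: depolarization triggered by choline at its EC90 following an EC20 pre-addition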
HEK293 MPD ctr = membrane potential effects in parental HEK293, counter-screen for CHT inhibitor project, cell-based, membrane potential dye; shares compounds with CHT block; choline response; active = decrease or increase beyond buffer ±3SD; membrane potential ratio readout (active if shifted either direction beyond buffer ±3SD; no single direction) at 10 µM; hit rate 4% among 2,400; AID 493222, 2011;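 note: parental cells lack the transporter so any hit is non-specific; ratio is peak minus trough fluorescence over baseline after EC90 choline challenge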
Numbers stand for hits; i = inactive; nt = not tested or not shown; ! = not active in a repeat. A selection: hits, their analogues and other compounds. The true share with any hit is near 2.5%.

SMILES	CHT block	ANO1 activ	PKA-R1A activ	PKA-R2B activ	CHT allo act	TMEM16A inh	CHT inh conf	HEK293 MPD ctr
O=c1cc(-c2ccccc2)oc2ccc(O)cc12	i	i	i	i	i	i	nt	nt
COC(=O)C1=CN(Cc2ccc(C)cc2)C=C(C(=O)OC)C1c1ccc(F)c(F)c1	i	i	i	i	i	i	nt	nt
Cc1ccccc1C(=O)O/N=C/c1c(N2CCOCC2)n(C)c2ccccc12	-16	i	i	i	i	i	37%	i
O=c1c2c(C(F)(F)F)cc(C(F)(F)F)nc2[nH]n1-c1ccccc1	-6.1	i	i	i	i	i	46%	i
CCOc1ccc(/C=C2\SC(=S)N(NS(=O)(=O)c3ccccc3)C2=O)cc1OC	-5.8	i	i	i	i	i	56%	i
CCCCc1ccc(NC(=S)NCC2CCCO2)cc1 (centres undefined)	-11	i	i	i	i	i	49%	i
CN(C)CCN1CCc2ccccc21	i	i	i	i	i	i	nt	nt
Cc1nn(-c2cc(N3CCCCC3)ccc2N)c(=O)c2ccccc12	i	i	i	i	i	i	nt	nt
CCOc1ccc(NC(=O)CN2CCc3cc4c(cc3C2)OCCCO4)cc1OCC	i	i	i	i	i	i	nt	nt
O=C(O)c1cnn(-c2nc(-c3cccc([N+](=O)[O-])c3)cs2)c1C(F)(F)F	-6	i	i	i	i	i	66%	i
CCCNS(=O)(=O)c1cccc(C(=O)NC2CCCc3ccccc32)c1 (centres undefined)	-12	i	i	i	i	i	20%	i
CS(=O)(=O)c1ccc2nc(NC(=O)C3CCCO3)sc2c1 (centres undefined)	i	i	i	i	i	i	nt	nt
COCCNc1c(-c2ccc(OC)cc2)nc2ccc(Cl)cn12	-9.6	i	i	i	i	i	i	i
CC(C)(C)c1nc2cc(Cl)c([N+](=O)[O-])cc2o1	-14	i	i	i	i	100	i	i
CCN(Cc1ccncc1)C(=O)c1cc(COc2c(C)cccc2C)on1	-5.5	i	i	i	i	i	53%	i
C=CCn1c(SCC(=O)NC(=O)NC2CCCC2)nnc1C1CCCCC1	-5	i	i	i	i	i	68%	i
Cc1cc(NC(=O)CCC(=O)N(Cc2ccccc2)C2(C(=O)NC3CCCCC3)CCCC2)no1	-5.6	i	i	i	i	i	i	i
Cc1nc(N2CCOCC2)c2oc3ccccc3c2n1	i	i	i	i	i	i	nt	nt
COc1cc2c(cc1OC)CN(C(=O)C1CCCN(C(=O)c3ccc(Cl)cc3)C1)CC2 (centres undefined)	nt	i	i	i	nt	nt	nt	nt
COC(=O)c1ccc(C(=O)OC)c(NC(=O)C2CC(=O)N(C3CCCC3)C2)c1 (centres undefined)	nt	i	i	i	nt	nt	nt	nt
O=C(Nc1ccc2c(c1)OCCO2)NC1CCCCC1	i	i	i	i	i	i	nt	nt
Cc1ccc(Nc2cc(C)nc3ncnn23)c(Cl)c1	-5.6	i	i	i	i	i	i	i
C=CCC1(CC=C)CCCN1C(=O)c1cc(COc2cccc(OC)c2)on1	i	i	i	i	i	i	nt	nt
COc1ccc(N(C)C(=O)Cn2c(=O)oc3ccccc32)c(OC)c1	i	i	i	i	i	i	nt	nt
CCc1c(O)nc(SCc2ccccc2)n(C(C)CC)c1=O (centres undefined)	-5.17	i	i	i	i	i	i	i
SMILES	CHT block	ANO1 activ	PKA-R1A activ	PKA-R2B activ	CHT allo act	TMEM16A inh	CHT inh conf	HEK293 MPD ctr
COc1ccccc1N1CCN(CC(=O)Nc2ccccc2C(=O)NCCc2ccccc2)CC1	nt	i	i	i	nt	nt	nt	nt
CCCC(=O)NC(=S)Nc1ccc(S(=O)(=O)Nc2ccc(OCC)cc2)cc1	i	i	i	i	i	i	nt	nt
CCCCN(C)C(=O)c1ccc(CS(=O)(=O)c2ccccc2C)o1	-5.3	i	i	i	i	i	i	i
Cc1cccc2cc(CNC3CCCC3)c(Cl)nc12	i	i	i	i	i	i	nt	nt
Cc1ccccc1-n1ncc2c1CC(C)(C)CC2NC(=O)c1cn[nH]c1C (centres undefined)	i	i	i	i	i	i	nt	nt
CC(=O)Nc1cc(NC(C)=O)cc(C(=O)OC(C)C(=O)Nc2ccc(S(=O)(=O)N3CCCC3)cc2)c1 (centres undefined)	-4.95	i	i	i	i	i	44.8%	i
Nc1ncnc2c1ncn2C1OC(CO)C(O)C1O (centres undefined)	-10	i	i	i	i	i	37%	i
CCCc1cc(=O)[nH]c(SCCCCN2C(=O)c3ccccc3C2=O)n1	i	i	i	i	i	i	nt	nt
CN[C@H]1CC[C@@H](c2ccc(Cl)c(Cl)c2)c2ccccc21	-6.8!	i	i	i	i	i	i	i
O=C(O)c1cc(-c2ccccc2)n(-c2ccc(Cl)cc2)n1	i	i	i	i	i	i	nt	nt
COc1cccc(N(CC(=O)NC2CCCCC2)C(=O)Cn2nnc(-c3ccc(C)o3)n2)c1	nt	i	i	i	nt	nt	nt	nt
COc1cccc(NC(=O)C2(S(=O)(=O)c3ccc(Cl)cc3)CC2)c1	i	i	i	i	i	i	nt	nt
COc1ccc(C(CCN2CCCC(C)C2)c2c(OC)cc(OC)c3c(-c4ccccc4)cc(=O)oc23)cc1 (centres undefined)	-5.66	i	i	i	i	i	49.9%	i
COc1ccccc1NC(=S)NCCN1CCOCC1	-8.3	i	i	i	i	i	i	i
Cc1ccsc1C(=O)Nc1nc2ccccc2[nH]1	i	i	i	i	i	i	nt	nt
CN1CCN(S(=O)(=O)c2cccc(C(=O)Nc3ccc(Br)cc3Br)c2)CC1	-10	i	i	i	i	i	8.7%	i
CC1CCCCC1NC(=O)c1cccc(N2C(=O)C3C4C=CC(C4)C3C2=O)c1 (centres undefined)	-8.4	i	i	i	i	i	28%	i
